Measurements as given in PubChem BioAssay (NCATS).
“And” between values parts separate entries of the source, which are not always exact repeats. Identical values can stand only once. Records with an inconclusive call do not appear. The source made the active and inactive calls. The call rests on the fitted dose curve; in most records, active means well fitted inhibition curve with a large enough effect; inconclusive means small, poorly fitted or top-dose-only effect; inactive means flat fitted curve, though single readings scatter.

Columns and labels:
Test in all cases: Cytotoxic Profiling of Annotated Libraries Using Quantitative High-Throughput Screening (AID 1296008); further: nearly all actives have a fitted effect of over 60% in size
Conditions in all cases: Five cell lines viability, CellTiter-Glo ATP luminescence, 48-72 h; max response: hits give low values
CRL-7250 = normal cell line; test system: CRL-7250
Summary of the method: (§1)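 Cytotoxicity was measured as CellTiter-Glo ATP luminescence, read after 10 min at room temperature. Compound treatment of the cells lasted 48 or 72 hr at 37 degrees Celsius in a qHTS format.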

HEK293 = test system: HEK293
Summary of the method: as §1

HaCat = test system: HaCat
Summary of the method: as §1

KB-3-1 = test system: KB-3-1
Summary of the method: as §1

NIH3T3 = test system: NIH3T3
Summary of the method: as §1
On the % scale 0 is the no-effect control and ±100 the full control effect; potency means the concentration at half of the fitted maximal effect.

O[C@@H](COc1cccc2ncccc12)CN1CCN(C2c3ccccc3[C@@H]3[C@H](c4ccccc42)C3(F)F)CC1 (stereo partly specified)
active: Potency (HEK293) 10.6 µM and 18.4 µM
inactive: outcome (CRL-7250) | max response (HaCat) -3.25% | max response (KB-3-1) 2.31% | outcome (NIH3T3)

FC(F)(F)c1ccc(C=Cc2nc(COc3ccc(CCCCn4ccnn4)cc3)co2)cc1
active: Potency (CRL-7250) 13.2 nM | Potency (HaCat) 7.43 µM
inactive: max response (HEK293) -116% | max response (KB-3-1) -26.9% | max response (NIH3T3) -14.8%

OC1CCC(Nc2ncc3nc(Nc4c(F)cc(F)cc4F)n([C@@H]4CCOC4)c3n2)CC1 (stereo partly specified)
inactive: outcome (CRL-7250) | max response (HEK293) -2.09% | max response (HaCat) -6.12% | max response (KB-3-1) 8.34% | outcome (NIH3T3)

N#CC1(c2cccc(C(=O)Nc3cc(Oc4ccc5nc(NC(=O)C6CC6)sc5n4)ccc3F)c2Cl)CC1
active: Potency (CRL-7250) 5170 nM | Potency (HEK293) 13.2 µM and 6.51 µM | Potency (HaCat) 26.4 µM and 20.6 µM | Potency (NIH3T3) 3.32 µM and 3.26 µM
inactive: max response (KB-3-1) -20.5% and -13.3%

Cc1cc2c(cc1C1(c3ccc(C(=O)O)cn3)CC1)C(C)(C)CCC2(C)C
inactive: outcome (CRL-7250) | max response (HEK293) -8.08% | max response (HaCat) -17.6% | max response (KB-3-1) 4.32% | outcome (KB-3-1) | outcome (NIH3T3)

Nc1ncnc2c1c(-c1cccc(OCc3ccccc3)c1)cn2C1CC(CN2CCC2)C1 (stereo unspecified)
inactive: outcome (CRL-7250) | max response (HaCat) 4.36%
active: Potency (HEK293) 26.4 µM and 8.2 µM | Potency (KB-3-1) 23100 nM | Potency (NIH3T3) 23.5 µM and 4.61 µM

N#Cc1ccc(Oc2ccc3c(c2)COB3O)cc1
inactive: outcome (CRL-7250) | max response (HEK293) -0.565% | max response (HaCat) -2.09% and 3.76% | max response (KB-3-1) -8.17% and -9.93% | max response (NIH3T3) -0.632% and -20.3%

CC(C)C[C@@H](N)[C@H](O)C(=O)N[C@H](C(=O)N[C@H](C(=O)N[C@@H](CC(=O)O)C(=O)O)C(C)C)C(C)C
inactive: max response (CRL-7250) 3.99% | max response (HEK293) 3.01% | max response (HaCat) 1.98% | max response (KB-3-1) 4.23% | max response (NIH3T3) 1.99%

OC[C@H]1O[C@@H](OCCc2ccc(O)cc2)[C@H](O)[C@@H](O)[C@H]1O
inactive: max response (CRL-7250) -2.13% | max response (HEK293) 0.731% | max response (HaCat) -11.4% | max response (KB-3-1) -11.7% | max response (NIH3T3) 2.07%

CC(C)[C@H](O)C(=O)N[C@@H](C)C(=O)N[C@@H]1C(=O)N(C)CCc2ccccc21
inactive: max response (CRL-7250) -12.5% | max response (HEK293) -11.6% | max response (HaCat) 1.12% | max response (KB-3-1) -11.2% | max response (NIH3T3) -3.15%

O=c1[nH]c(=O)n([C@H]2C[C@@H](O)[C@@H](CO)O2)cc1I
inactive: max response (CRL-7250) -2.59% | max response (HEK293) -22.9% | max response (HaCat) 1.35% | outcome (KB-3-1) | max response (NIH3T3) 3.2%

CC[C@@H]([C@H](C)O)n1ncn(-c2ccc(N3CCN(c4ccc(OCC5CO[C@@](Cn6cncn6)(c6ccc(F)cc6F)C5)cc4)CC3)cc2)c1=O (stereo partly specified)
active: Potency (HEK293) 14.8 µM
inactive: max response (CRL-7250) -19.5% | max response (HaCat) -20.3% | max response (KB-3-1) -2.24% | max response (NIH3T3) -23.9%

CC(=O)Nc1cccc(-n2c(=O)n(C3CC3)c(=O)c3c(Nc4ccc(I)cc4F)n(C)c(=O)c(C)c32)c1
active: Potency (CRL-7250) 164 nM | Potency (HEK293) 11.8 µM | Potency (HaCat) 3.32 µM and 5.17 µM | Potency (NIH3T3) 418 nM and 259 nM
inactive: max response (KB-3-1) -5.06% and 7.25%

CSc1cccc(Nc2ncc3cc(-c4c(Cl)cccc4Cl)c(=O)n(C)c3n2)c1
active: Potency (CRL-7250) 235 nM | Potency (HEK293) 13.2 µM | Potency (NIH3T3) 332 nM
inactive: max response (HaCat) -17.3% | max response (KB-3-1) 7.1%

CNC(=O)[C@H](CC1=CN=C2C=CCC=C12)NC(=O)[C@@H](CC(=O)NO)CC(C)C
inactive: max response (CRL-7250) -4.69% | max response (HEK293) 4.44% | max response (HaCat) -12.2% | max response (KB-3-1) 8.99% | max response (NIH3T3) -0.494%

CC[C@H](C=C[C@@H](C)[C@H]1CC[C@H]2[C@@H]3CC=C4C[C@@H](O)CC[C@]4(C)[C@@H]3CC[C@]12C)C(C)C
inactive: max response (CRL-7250) -16.3% | max response (HEK293) 3.5% | max response (HaCat) -3.88% | max response (KB-3-1) 2.61% | max response (NIH3T3) 3.97%

COC(=O)[C@H](c1ccccc1Cl)N1CCc2sccc2C1
inactive: max response (CRL-7250) -2.92% | max response (HEK293) 3.92% | max response (HaCat) -12% | outcome (KB-3-1) | max response (NIH3T3) -0.568%

CC1(C)CC(=O)c2c(C(F)(F)F)nn(-c3ccc(C(N)=O)c(NC4CCC(O)CC4)c3)c2C1 (stereo unspecified)
active: Potency (CRL-7250) 259 nM | Potency (HEK293) 52.6 nM and 58 nM | Potency (HaCat) 132 nM and 231 nM | Potency (KB-3-1) 105 nM | Potency (NIH3T3) 235 nM and 184 nM

CC(C)=CCCC(C)=CCCC(C)=CCCC(C)=CCCC(C)=CCCC(C)=CCCC(C)=CCCC(C)=CCCC(C)=CCO
inactive: max response (CRL-7250) 0.939% | max response (HEK293) -3.76% | max response (HaCat) 1.51% | max response (KB-3-1) 4.17% | max response (NIH3T3) -3.52%

COc1cccc(OC)c1-c1cc(C(=O)NC2(C(=O)O)C3CC4CC(C3)CC2C4)nn1-c1ccnc2cc(Cl)ccc12 (stereo unspecified)
inactive: max response (CRL-7250) -4.21% | max response (HEK293) -21.7% | max response (HaCat) -12% | outcome (KB-3-1) | outcome (NIH3T3)

COc1cc(Cl)cn2c(-c3cccc(NC4CNC4)n3)cnc12
inactive: max response (CRL-7250) -2.6% | max response (HEK293) -13.3% | max response (HaCat) -3.22% | max response (KB-3-1) -0.178% | max response (NIH3T3) 4.3%
